Experimental data as given in article PMC4336329 (PLoS ONE, 2015).
Hit rate of the full screen: of about 310,000 compounds, about 2,200 (0.71%) showed an effect of 50% or more. Effects have a minus sign here. This is one part of a sample in which strong results are shown more often than they occur.

These compounds were tested against human ether-à-go-go-related gene (hERG) potassium channel (human, UniProt Q12809) (assay: primary screen, population patch clamp on CHO cells stably expressing hERG; higher = less effect of the substance).
Chain of human ether-à-go-go-related gene (hERG) potassium channel (Q12809 whole entry, looked up): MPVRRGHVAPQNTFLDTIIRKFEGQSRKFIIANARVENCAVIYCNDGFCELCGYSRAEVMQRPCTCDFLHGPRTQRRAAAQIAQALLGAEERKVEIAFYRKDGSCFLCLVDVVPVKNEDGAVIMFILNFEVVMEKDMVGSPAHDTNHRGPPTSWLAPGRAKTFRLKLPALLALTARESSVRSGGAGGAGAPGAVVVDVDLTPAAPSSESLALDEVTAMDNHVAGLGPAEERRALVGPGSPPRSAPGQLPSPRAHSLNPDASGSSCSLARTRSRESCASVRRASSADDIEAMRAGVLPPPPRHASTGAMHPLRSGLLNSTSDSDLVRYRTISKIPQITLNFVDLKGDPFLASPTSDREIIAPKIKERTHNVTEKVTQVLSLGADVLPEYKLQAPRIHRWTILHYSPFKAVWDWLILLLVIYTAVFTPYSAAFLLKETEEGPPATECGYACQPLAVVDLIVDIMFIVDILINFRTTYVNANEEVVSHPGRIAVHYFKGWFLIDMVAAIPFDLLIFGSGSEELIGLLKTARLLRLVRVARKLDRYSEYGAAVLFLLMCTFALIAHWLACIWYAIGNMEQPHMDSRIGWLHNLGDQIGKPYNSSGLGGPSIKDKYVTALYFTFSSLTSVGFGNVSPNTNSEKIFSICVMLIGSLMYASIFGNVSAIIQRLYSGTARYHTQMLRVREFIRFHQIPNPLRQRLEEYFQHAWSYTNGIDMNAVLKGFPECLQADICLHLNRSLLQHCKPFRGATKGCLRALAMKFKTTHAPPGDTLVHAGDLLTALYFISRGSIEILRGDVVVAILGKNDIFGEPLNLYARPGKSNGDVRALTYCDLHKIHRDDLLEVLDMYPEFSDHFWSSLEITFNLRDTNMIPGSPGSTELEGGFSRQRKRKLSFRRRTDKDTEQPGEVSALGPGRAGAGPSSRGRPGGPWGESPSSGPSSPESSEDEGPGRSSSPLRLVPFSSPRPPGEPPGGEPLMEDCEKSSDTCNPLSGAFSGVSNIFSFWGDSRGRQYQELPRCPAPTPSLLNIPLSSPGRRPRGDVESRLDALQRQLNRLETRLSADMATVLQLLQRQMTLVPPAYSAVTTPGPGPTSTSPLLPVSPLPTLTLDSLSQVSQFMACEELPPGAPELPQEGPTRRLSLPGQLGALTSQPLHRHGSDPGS
`CCn1cc(C(=O)NCCCN2CCCCCC2)c(=O)c2cc(S(=O)(=O)N3CCc4ccccc4C3)ccc21` was tested, and the “hERG current change (%, negative = inhibition) at 1uM” value was -24.5%.
For `O=C(COc1ccc(S(=O)(=O)N2CCOCC2)cc1)N1CCCCCC1`, the “hERG current change (%, negative = inhibition) at 1uM” value was 25.1%.
For `C=CCOc1ccccc1CN1CCC(Cc2ccccc2)CC1`, the “hERG current change (%, negative = inhibition) at 1uM” value was -51.6%.
In the case of `CO/N=C/c1ccc(N2CCN(C(=O)c3cccc(C(F)(F)F)c3)CC2)c([N+](=O)[O-])c1`, the “hERG current change (%, negative = inhibition) at 1uM” value is reported as -2.38%.
In the case of `N=c1c(C(=O)NC2CCCCC2)cc2c(=O)n3ccccc3nc2n1CCc1ccccc1`, the “hERG current change (%, negative = inhibition) at 1uM” value is reported as -88.1%.
For `CN1C(C(=O)NCc2ccc(OC(F)(F)F)cc2)CC2Cn3c(nc4ccccc43)C21` (stereo not shown), the “hERG current change (%, negative = inhibition) at 1uM” value was -74.9%.
`O=CN1CCCN(C(=O)CC2C(=O)NCCN2Cc2cccc(Oc3ccccc3)c2)CC1` (stereo not shown) was tested, and the “hERG current change (%, negative = inhibition) at 1uM” value was -14.6%.
In the case of `COc1ccc(Cn2nnnc2C(c2ccc(C)cc2)N2CCN(C3CCCC3)CC2)cc1.Cl` (stereo not shown), the “hERG current change (%, negative = inhibition) at 1uM” value is reported as -32.4%.
In the case of `COc1ccc(OC)c(N/C(N)=N/c2nc(C)cc(C)n2)c1`, the “hERG current change (%, negative = inhibition) at 1uM” value is reported as -26.5%.
For `CCOC(=O)C1CCCCN1Cc1cc(Cl)ccc1O` (stereo not shown), the “hERG current change (%, negative = inhibition) at 1uM” value was 4.99%.
With `Cc1ccc(S(=O)(=O)N(CC(=O)NCc2ccncc2)Cc2ccc(F)cc2)cc1` the “hERG current change (%, negative = inhibition) at 1uM” value was -75%.
In the case of `CCN(CC)CCN1C(=O)Cn2c(C)c(C)c3cccc1c32.Cl`, the “hERG current change (%, negative = inhibition) at 1uM” value is reported as -12.2%.
In the case of `CC(Nc1nc(N2CCNCC2)nc2ccccc12)c1ccccc1` (stereo not shown), the “hERG current change (%, negative = inhibition) at 1uM” value is reported as -31.7%.
With `CCOc1ccc(CN2CCN(Cc3ccc4cc(F)ccc4n3)CC2CCO)cc1` (stereo not shown) the “hERG current change (%, negative = inhibition) at 1uM” value was -79.3%.
`COc1cccc(NC(C)=[N+](C)CCNS(=O)(=O)c2ccc(Cl)cc2)c1.[I-]` was tested, and the “hERG current change (%, negative = inhibition) at 1uM” value was -36.6%.
With `O=C(OCc1ccc(F)cc1)c1cc(S(=O)(=O)N2CCCCC2)ccc1N1CCOCC1` the “hERG current change (%, negative = inhibition) at 1uM” value was 4.59%.
For `COc1ccc(CN(C)CC2CCCN(CCc3ccc(F)cc3)C2)cc1OC` (stereo not shown), the “hERG current change (%, negative = inhibition) at 1uM” value was -8.47%.
For `COc1cc(OC)cc(C(=O)NCCCn2ccnc2)c1`, the “hERG current change (%, negative = inhibition) at 1uM” value was 18.8%.
`COc1cccc(CNC(=O)CCC2CCCN(c3cc(C)nc(N(C)C)n3)C2)c1` (stereo not shown) was tested, and the “hERG current change (%, negative = inhibition) at 1uM” value was -27.7%.
With `CC(=O)Nc1ccc(N2CCC(C)CC2)c([N+](=O)[O-])c1` the “hERG current change (%, negative = inhibition) at 1uM” value was 7.46%.
In the case of `Cc1cccc(-c2ncc(CN3CCN(C4CCCC4)C(CCO)C3)cn2)c1` (stereo not shown), the “hERG current change (%, negative = inhibition) at 1uM” value is reported as -15.1%.
`O=C(NCc1ccc(F)cc1)C(=O)NCC1OCCN1C(=O)c1cccs1` (stereo not shown) was tested, and the “hERG current change (%, negative = inhibition) at 1uM” value was 3.51%.
In the case of `COc1ccc(CNc2nc3ccccc3n2CCN2CCOCC2)cc1`, the “hERG current change (%, negative = inhibition) at 1uM” value is reported as -46.5%.
For `Cc1cc(C)c2c(CN3CCN(C/C=C/c4ccccc4)CC3)cc(=O)oc2c1`, the “hERG current change (%, negative = inhibition) at 1uM” value was -41.5%.
`Cc1cccc(NC(=O)CN2CCN(C(=O)C3CCN(C(=O)/C=C/c4ccccc4)CC3)CC2)c1C` was tested, and the “hERG current change (%, negative = inhibition) at 1uM” value was -56.6%.
